# This is a sample that favours compounds with a hit; in the whole collection about 27% have one here.
# sEH activator: increases human soluble epoxide hydrolase activity | P34913 | purified human sEH enzymatic activity, activator screen | activation, % at 2 µM | actives 0.04% (n = 91,000); in the data active = activation above about 37%
# Target sequence (P34913 whole entry, looked up): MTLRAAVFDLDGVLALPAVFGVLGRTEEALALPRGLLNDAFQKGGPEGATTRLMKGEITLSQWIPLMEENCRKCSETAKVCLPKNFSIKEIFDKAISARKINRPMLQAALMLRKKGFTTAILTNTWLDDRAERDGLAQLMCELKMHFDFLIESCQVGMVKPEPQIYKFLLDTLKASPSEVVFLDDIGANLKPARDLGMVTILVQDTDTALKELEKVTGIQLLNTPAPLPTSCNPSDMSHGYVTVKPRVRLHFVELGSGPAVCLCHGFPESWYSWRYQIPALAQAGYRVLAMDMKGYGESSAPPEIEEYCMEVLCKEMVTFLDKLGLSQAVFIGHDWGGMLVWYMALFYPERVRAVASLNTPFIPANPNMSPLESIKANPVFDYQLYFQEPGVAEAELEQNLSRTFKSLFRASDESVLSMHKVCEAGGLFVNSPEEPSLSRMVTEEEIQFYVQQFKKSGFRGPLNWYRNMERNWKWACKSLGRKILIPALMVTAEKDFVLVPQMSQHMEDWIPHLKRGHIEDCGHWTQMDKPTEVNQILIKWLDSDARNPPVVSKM
# CYP2C9 act: activators of human CYP2C9; recombinant CYP2C9, luciferin-H conversion, luminescence; stronger effect = higher value; factor 1 = untreated enzyme, 0 = blocked; activation factor at 5 µM; actives 1.4% (n = 96,000); AID 1024;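 active = activation factor of 2 or more for CYP2C9 at a 5 µM dose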
# CYP2C19 inhib: human CYP2C19 inhibition; inhibition, % at 5 µM; actives 21% (n = 96,000); AID 778; CYP2C19 Supersomes, luciferin-H EGE luminescence, 30 min;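 active = CYP2C19 inhibition above a set limit at 5 µM in the primary screen, cut at about 50% in these data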
# CYP2C9 inh: blocks human cytochrome P450 2C9. P11712. CYP2C9 Supersomes, luciferin-H conversion, luminescence. inhibition, % at 5 µM. actives 20% (n = 96,000). AID 777;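 active = blocking of liver enzyme CYP2C9 beyond about 50% at 5 µM, limit read from the data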
# sEH inh: blocks human soluble epoxide hydrolase activity; P34913; recombinant human sEH enzymatic activity assay; inhibition, % at 2 µM; actives 0.34% (n = 91,000); in the data active = inhibition above about 80%
# CYP2C19 act: increases human CYP2C19 enzyme activity; P33261; recombinant CYP2C19, luciferin-H EGE luminescence; stronger effect = higher value; 0 = fully inhibited enzyme, 1 = untreated enzyme; activation factor at 5 µM; 96,000 tested, under 10 active; AID 1025;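 active = activation factor of at least 2 at 5 µM in the primary screen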
# Hits are given with their value; – = inactive; · = no result given.
SMILES,sEH activator,CYP2C9 act,CYP2C19 inhib,CYP2C9 inh,sEH inh,CYP2C19 act
CCCS(=O)(=O)c1c(S(=O)(=O)CCC)c2c(N)cccn2c1C(=O)c1ccc(F)cc1,–,–,66,68,–,–
O=c1c2c3c(sc2nc2n1CCCC2)CCCCC3,–,–,–,62,–,–
Cc1cc(-c2ccccc2)[nH]c(=O)c1S(=O)(=O)c1ccccc1,–,–,–,–,–,–
COCCOc1cc(NC(=O)c2sccc2Oc2ccc([N+](=O)[O-])cc2F)c(Cl)cc1Cl,–,–,–,59,–,–
O=C(N1CCCCCC1)N1CCN(S(=O)(=O)N2CCCCC2)CC1,–,–,–,–,–,–
CC(C)C1=C2CCCCC2NC(=O)N1 (stereo not drawn),·,–,–,–,·,–
OCCNc1nc(-c2cccnc2)nc2ccccc12,–,–,–,–,–,–
CCOC(=O)CSC1=Nc2ccccc2C2=NC(CC(=O)NCc3cccs3)C(=O)N12 (stereo not drawn),–,–,–,65,–,–
Cc1ccc2nc(/C(C#N)=C/c3cn[nH]c3-c3ccc(F)cc3)[nH]c2c1,–,–,–,–,–,–
CCOC(=O)/C(=N\Nc1cccc(C(F)(F)F)c1)N(CCOC)CCOC,–,–,99,89,–,–
COc1ccccc1Nc1nc(-c2sc(NC(=O)c3cccc(Cl)c3)nc2C)cs1,–,–,–,–,–,–
CN(C)S(=O)(=O)N(CC(=O)NCc1ccccc1)c1ccccc1,–,–,67.0,–,–,–
Cc1cc(=O)[nH]c2c1c(C)nn2-c1ccccc1,·,–,–,–,·,–
O=C(O)c1ccccc1S(=O)(=O)NCC(O)COc1ccc(Br)cc1 (stereo not drawn),–,–,–,–,–,–
CCOc1ccc(CNc2ccc3c(c2)nc(C)n3C)cc1,–,–,–,–,–,–
COc1ccccc1NC(=O)COc1ccc(/C=N/NS(=O)(=O)c2ccc(C)cc2)cc1,–,–,–,–,–,–
CS(=O)(=O)Nc1ccccc1C(=O)Nc1ccccc1Cl,–,·,·,·,–,·
CCn1c(CNc2ccc(C)cc2C)nnc1SCC(=O)N1CCCc2ccccc21,·,–,86,–,·,–
COC(=O)C1C(C(C)C)N(c2ccccc2)OC1(C)O (stereo not drawn),·,–,56.5,–,·,–
COc1cccc(Nc2nc(-c3sc(NC(=O)c4ccccc4)nc3C)cs2)c1,–,–,–,58.6,–,–
CCNc1sc(C(=O)c2cccs2)c(N)c1-c1nc2ccccc2s1,–,–,53,90,–,–
c1cncc(Nc2nc(-c3cccnc3)cs2)c1,·,–,71.6,56.0,·,–
COc1ccc(CC(=O)Nc2nnc(SCc3ccccc3)s2)cc1S(=O)(=O)N1CCOCC1,–,–,90.7,90.4,–,–
C#CCOC(=O)CCCNc1ccc([N+](=O)[O-])cc1[N+](=O)[O-],–,–,62,58,–,–
CCOc1ccc(-c2cnc3n2CCC3)cc1,–,–,–,–,–,–
SMILES,sEH activator,CYP2C9 act,CYP2C19 inhib,CYP2C9 inh,sEH inh,CYP2C19 act
COc1ccc(OC)c(Nc2cc(-c3ccccc3)nc(N)n2)c1,–,–,80,79,–,–
O=C(c1ccccc1NS(=O)(=O)c1ccc(Br)s1)N1CCCC1,–,–,69.4,–,–,–
CCCCN1C(=O)c2ccc(C(=O)Nc3c(N)n(CCCC)c(=O)n(C)c3=O)cc2C1=O,·,–,–,56,·,–
COc1ccc(S(=O)(=O)N2CCOCC2)cc1C(C)C,–,–,–,–,–,–
CCC(C(=O)Nc1cnccn1)c1ccccc1 (stereo not drawn),–,–,60,–,–,–
Cc1nn(CC(=O)Nc2ccc3c(c2)nc(CN2CCCC2)n3C)c(=O)c2ccccc12,–,–,–,–,–,–
O=C(Nc1ccon1)C(Sc1ccccc1)c1ccccc1 (stereo not drawn),–,–,92,86,–,–
Cc1cc(Oc2ccccc2)nc(-c2ccccc2O)n1,–,–,–,–,–,–
O=C(Cn1nc(-c2ccccc2)c2ccccc2c1=O)Nc1ccccn1,–,–,–,–,–,–
Oc1ccc(Br)cc1-c1cc(-c2ccco2)[nH]n1,–,–,–,–,–,–
Cc1cc(=O)oc2cc(Oc3ncccn3)ccc12,–,–,–,–,–,–
CN(C)c1nc(Nc2ccc(Cl)cc2)nc(OCC#N)n1,–,–,–,–,–,–
CCOC(=O)C1CCN(C(=O)c2sc3nc(-c4ccc(F)cc4)cn3c2C)CC1,–,–,–,–,–,–
COc1ccc(NS(=O)(=O)c2cc(C(=O)O)ccc2C)cc1,–,–,–,–,–,–
CC(c1cccnc1)N(CCN(C)C)C(=O)Nc1ccc(Cl)cc1 (stereo not drawn),–,–,–,–,–,–
COCCn1c(SCC(=O)Nc2cccc(OC)c2)nnc1-c1ccccc1,–,–,–,–,–,–
COc1ccc(C2CC(C(F)(F)F)n3nc(C(=O)NCc4cn(C)nc4C)c(Cl)c3N2)cc1 (stereo not drawn),–,–,–,–,–,–
Clc1ccc(OCCN2CCCCC2)c(Cl)c1,–,–,–,–,–,–
O=C1c2ccccc2C(O)N1Cc1ccc2c(c1)OCO2 (stereo not drawn),–,–,83,–,–,–
CCCCSc1nc(C)[nH]c1[N+](=O)[O-],–,–,–,–,–,–
O=C1NC2=C(CCc3ccccc32)C(c2ccc(Br)cc2)N1 (stereo not drawn),–,–,65,54,–,–
Cc1ccc(CN(CC(=O)NCCc2ccccc2)C(=O)CCCC(=O)Nc2cc(C)on2)cc1,–,–,59.7,62.0,–,–
CC(=O)c1cc2c(=O)c3ccccc3oc2nc1C,–,·,·,·,–,·
C=CCn1c(=O)c2c3c(sc2n2c(Nc4ccc(C(=O)OCC)cc4)nnc12)CCCC3,–,–,–,–,–,–
Cc1ccc(S(=O)(=O)NCCNc2ccc([N+](=O)[O-])cc2C(F)(F)F)cc1,–,–,–,76.6,–,–
SMILES,sEH activator,CYP2C9 act,CYP2C19 inhib,CYP2C9 inh,sEH inh,CYP2C19 act
Cc1ccc(-c2nnc(-c3ccc(NC(=O)Cc4cccs4)cc3)o2)cc1,–,–,53,84,–,–
Cc1cccc(N(CC(=O)NCc2ccc3c(c2)OCO3)C(=O)CCC(=O)Nc2ccccn2)c1,–,–,60.8,–,–,–
Cc1nn(C2CCS(=O)(=O)C2)c(Cl)c1/C=C/C(=O)OCC(=O)Nc1ccccc1OC(F)F (stereo not drawn),–,–,67.2,69.2,–,–
CC(Sc1nnc(C(C)N(C)C)n1-c1ccc(Cl)cc1)C(=O)Nc1ccc2c(c1)OCO2 (stereo not drawn),·,–,–,–,·,–
Cc1ccccc1NC(=O)c1c(-c2ccccc2)noc1C,–,–,51.7,–,–,–
O=C(c1ccccc1F)N(Cc1ccc2c(c1)OCO2)Cc1cc2cc3c(cc2n2nnnc12)OCO3,–,–,77.7,50.3,–,–
Cc1ccccc1-n1c(Cc2cccs2)n[nH]c1=S,–,–,–,–,–,–
